In the supplement of paper PMC10849652:
About 8,800 targets were measured; listed, in parts, are those with a hit and a random draw of the rest. About 0.5% of all pairs of compound and target were hits.

Compound: CCn1c(C(=O)N(C2CC2)C2CC2)cc2c3c(ncn3C)c(Nc3cc(C)n(C)n3)nc21
Assay: log2 fold change, soluble protein after heating vs DMSO (PISA); higher = thermal stabilisation; K562 lysate, 10 uM; active = over 0.2 and 3.5 SD of the protein, either way, in both replicates (recomputed)
Summary of the method: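 Log-two fold change in thermal stability relative to solvent controls is reported from duplicates. For each sample, crude K562 extract from dounce-homogenised pellets in PBS pH 7.4 with 1 mM MgCl2, at 1 mg/mL protein, was treated with 10 μM compound for 30 min. Aliquots heated for 3 min across 48°C-58°C were pooled, brought to 0.5% NP-40 at 4°C and cleared at 21,000xg for 90 min. The supernatant was quantified by TMTpro 16plex LC-MS/MS with channel sums equalised.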

UniProt O75794, sequence (O75794 whole entry, looked up): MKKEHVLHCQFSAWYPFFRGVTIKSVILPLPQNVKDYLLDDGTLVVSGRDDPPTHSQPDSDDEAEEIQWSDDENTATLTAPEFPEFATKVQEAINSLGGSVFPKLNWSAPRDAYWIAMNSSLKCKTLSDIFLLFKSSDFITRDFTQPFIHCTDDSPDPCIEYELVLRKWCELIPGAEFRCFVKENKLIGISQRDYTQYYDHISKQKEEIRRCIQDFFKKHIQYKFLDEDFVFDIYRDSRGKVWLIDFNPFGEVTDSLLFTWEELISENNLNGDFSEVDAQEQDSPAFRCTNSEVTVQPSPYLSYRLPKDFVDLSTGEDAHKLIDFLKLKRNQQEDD
UniProt P56945, sequence (P56945 whole entry, looked up): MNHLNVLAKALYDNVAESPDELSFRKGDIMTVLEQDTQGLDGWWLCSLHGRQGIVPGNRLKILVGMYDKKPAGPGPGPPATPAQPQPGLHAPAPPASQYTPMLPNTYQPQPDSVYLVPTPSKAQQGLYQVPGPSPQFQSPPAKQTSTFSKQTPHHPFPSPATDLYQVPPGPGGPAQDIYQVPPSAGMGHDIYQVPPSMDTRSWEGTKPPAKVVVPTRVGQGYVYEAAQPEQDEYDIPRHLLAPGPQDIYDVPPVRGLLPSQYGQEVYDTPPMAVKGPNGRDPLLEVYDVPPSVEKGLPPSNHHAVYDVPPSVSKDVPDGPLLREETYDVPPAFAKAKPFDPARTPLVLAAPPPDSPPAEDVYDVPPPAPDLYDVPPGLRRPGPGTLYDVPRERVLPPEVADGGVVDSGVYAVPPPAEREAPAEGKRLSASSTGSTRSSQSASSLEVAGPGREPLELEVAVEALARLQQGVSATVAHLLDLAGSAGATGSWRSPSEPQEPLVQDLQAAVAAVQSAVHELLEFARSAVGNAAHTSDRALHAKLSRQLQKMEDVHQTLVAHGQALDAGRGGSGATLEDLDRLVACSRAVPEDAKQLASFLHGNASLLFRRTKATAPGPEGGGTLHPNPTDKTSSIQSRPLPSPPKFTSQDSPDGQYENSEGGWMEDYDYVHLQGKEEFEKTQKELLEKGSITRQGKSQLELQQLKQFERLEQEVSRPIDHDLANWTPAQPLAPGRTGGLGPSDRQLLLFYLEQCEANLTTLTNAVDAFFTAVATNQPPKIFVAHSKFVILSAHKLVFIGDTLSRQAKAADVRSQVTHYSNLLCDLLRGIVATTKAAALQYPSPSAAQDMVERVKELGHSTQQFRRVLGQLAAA
UniProt Q9Y487, sequence (Q9Y487 whole entry, looked up): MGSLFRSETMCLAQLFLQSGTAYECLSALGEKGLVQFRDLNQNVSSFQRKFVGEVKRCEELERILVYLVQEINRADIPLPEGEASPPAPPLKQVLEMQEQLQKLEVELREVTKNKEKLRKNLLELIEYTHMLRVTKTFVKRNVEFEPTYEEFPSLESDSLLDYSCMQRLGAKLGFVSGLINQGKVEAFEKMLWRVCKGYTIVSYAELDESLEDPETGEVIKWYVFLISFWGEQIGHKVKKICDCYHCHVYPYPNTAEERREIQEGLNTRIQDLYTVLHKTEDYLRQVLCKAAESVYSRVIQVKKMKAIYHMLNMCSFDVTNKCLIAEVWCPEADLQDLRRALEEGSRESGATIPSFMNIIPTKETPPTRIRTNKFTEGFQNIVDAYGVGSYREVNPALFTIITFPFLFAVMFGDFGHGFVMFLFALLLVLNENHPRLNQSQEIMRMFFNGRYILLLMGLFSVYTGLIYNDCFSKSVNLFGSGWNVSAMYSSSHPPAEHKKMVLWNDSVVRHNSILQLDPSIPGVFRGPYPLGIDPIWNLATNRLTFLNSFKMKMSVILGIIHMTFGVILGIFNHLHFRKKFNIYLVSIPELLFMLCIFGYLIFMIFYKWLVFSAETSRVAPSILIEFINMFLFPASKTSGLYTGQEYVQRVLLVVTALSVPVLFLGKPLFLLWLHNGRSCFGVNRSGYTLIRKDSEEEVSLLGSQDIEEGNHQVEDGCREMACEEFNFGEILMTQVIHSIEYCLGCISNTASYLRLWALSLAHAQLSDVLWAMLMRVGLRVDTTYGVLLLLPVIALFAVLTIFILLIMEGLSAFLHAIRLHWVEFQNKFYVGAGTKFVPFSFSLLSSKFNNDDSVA
UniProt P14635, sequence (P14635 whole entry, looked up): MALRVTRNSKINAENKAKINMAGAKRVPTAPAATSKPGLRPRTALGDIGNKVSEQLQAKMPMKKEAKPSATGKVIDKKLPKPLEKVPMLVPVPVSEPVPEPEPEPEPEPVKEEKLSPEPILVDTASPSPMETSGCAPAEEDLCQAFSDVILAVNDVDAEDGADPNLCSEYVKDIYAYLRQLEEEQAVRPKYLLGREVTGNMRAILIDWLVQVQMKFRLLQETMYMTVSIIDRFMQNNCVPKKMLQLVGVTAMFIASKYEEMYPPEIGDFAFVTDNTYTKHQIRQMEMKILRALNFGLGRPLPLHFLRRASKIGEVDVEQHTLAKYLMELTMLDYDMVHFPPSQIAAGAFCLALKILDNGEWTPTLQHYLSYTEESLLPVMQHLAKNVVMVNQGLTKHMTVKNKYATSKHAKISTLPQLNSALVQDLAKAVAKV
UniProt Q8N163, sequence (Q8N163 whole entry, looked up): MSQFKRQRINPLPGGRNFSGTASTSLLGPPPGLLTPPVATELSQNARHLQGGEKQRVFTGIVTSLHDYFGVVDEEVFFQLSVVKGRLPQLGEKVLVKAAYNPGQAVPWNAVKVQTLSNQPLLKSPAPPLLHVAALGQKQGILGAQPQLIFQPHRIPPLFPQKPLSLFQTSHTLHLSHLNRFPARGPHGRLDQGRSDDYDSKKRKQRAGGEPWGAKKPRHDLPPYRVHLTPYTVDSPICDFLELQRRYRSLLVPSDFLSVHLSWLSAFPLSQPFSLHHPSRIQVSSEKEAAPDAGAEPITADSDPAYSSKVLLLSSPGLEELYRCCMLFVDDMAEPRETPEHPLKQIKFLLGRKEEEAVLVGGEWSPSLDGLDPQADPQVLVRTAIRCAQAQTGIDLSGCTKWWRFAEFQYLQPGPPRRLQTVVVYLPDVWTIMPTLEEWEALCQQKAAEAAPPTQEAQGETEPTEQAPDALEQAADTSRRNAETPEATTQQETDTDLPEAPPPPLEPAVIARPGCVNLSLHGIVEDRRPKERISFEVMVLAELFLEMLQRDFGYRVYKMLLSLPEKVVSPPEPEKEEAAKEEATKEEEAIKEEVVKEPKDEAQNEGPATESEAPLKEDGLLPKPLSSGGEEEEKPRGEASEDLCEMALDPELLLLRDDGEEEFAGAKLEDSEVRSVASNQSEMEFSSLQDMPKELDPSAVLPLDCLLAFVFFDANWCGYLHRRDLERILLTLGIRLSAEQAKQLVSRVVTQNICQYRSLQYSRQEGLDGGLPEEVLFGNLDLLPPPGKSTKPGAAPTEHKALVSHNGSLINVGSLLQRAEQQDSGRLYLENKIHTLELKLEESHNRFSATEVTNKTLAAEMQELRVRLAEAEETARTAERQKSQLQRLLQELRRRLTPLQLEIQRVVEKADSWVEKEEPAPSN
UniProt O00748, sequence (O00748 whole entry, looked up): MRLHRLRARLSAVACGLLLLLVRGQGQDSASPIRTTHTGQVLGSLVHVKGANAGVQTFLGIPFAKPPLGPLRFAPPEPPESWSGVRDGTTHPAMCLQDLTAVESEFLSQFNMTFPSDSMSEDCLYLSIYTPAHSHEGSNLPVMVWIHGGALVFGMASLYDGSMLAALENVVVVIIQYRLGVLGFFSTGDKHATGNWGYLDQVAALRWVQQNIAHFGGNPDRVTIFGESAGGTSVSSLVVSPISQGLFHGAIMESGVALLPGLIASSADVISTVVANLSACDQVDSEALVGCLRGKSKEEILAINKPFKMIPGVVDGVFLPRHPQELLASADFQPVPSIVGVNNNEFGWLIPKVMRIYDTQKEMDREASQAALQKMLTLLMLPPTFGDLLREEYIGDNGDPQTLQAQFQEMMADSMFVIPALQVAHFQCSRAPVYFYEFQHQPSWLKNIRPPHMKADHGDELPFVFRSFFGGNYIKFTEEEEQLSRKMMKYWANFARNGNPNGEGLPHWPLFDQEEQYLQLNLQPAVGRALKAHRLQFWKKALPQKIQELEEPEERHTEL
UniProt P08962, sequence (P08962 whole entry, looked up): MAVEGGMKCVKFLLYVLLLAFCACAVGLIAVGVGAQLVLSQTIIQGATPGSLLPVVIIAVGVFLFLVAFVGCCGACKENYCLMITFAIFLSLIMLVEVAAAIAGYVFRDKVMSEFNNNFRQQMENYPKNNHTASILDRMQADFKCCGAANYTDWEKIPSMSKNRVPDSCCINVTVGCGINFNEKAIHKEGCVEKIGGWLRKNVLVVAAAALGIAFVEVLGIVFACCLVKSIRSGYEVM
UniProt Q9H257, sequence (Q9H257 whole entry, looked up): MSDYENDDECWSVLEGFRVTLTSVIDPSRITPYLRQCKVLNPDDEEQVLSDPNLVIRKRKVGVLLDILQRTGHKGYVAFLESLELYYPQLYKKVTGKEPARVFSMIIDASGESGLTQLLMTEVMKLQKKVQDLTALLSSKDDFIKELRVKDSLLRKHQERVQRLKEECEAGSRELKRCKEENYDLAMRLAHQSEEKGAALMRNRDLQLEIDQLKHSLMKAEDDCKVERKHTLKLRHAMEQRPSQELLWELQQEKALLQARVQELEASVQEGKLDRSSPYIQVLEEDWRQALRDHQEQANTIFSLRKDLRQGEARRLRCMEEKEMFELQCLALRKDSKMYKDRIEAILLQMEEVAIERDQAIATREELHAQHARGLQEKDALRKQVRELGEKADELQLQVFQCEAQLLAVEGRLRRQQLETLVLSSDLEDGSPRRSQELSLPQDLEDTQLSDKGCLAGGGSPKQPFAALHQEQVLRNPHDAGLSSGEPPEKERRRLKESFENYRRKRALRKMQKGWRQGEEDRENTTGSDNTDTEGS
UniProt Q15834, sequence (Q15834 whole entry, looked up): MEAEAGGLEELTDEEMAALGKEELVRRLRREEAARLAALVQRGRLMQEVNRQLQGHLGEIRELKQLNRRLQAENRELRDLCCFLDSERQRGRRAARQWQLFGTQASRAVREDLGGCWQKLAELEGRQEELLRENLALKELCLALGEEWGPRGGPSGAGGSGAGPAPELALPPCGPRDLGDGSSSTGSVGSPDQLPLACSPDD

log2 fold change, inactive:
CENPQ (UniProt Q7L2Z9) -0.084
CD63 (UniProt P08962) -0.011
CARS isoform 3 (UniProt P49589) 0.02
CCNC (UniProt P24863) 0.029
CBFA2T3 (UniProt O75081) -0.007
BUB1B isoform 3 (UniProt O60566) 0.01
CES2 isoform 4 (UniProt O00748) -0.046
CDC123 (UniProt O75794) 0.032
CCDC85B (UniProt Q15834) 0.007
CARD9 (UniProt Q9H257) 0.011
CANX isoform 2 (UniProt P27824) -0.014
CDKN2AIP (UniProt Q9NXV6) -0.026
AURKA (UniProt O14965) -0.009
CDC42BPA isoform 6 (UniProt Q5VT25) 0.021
ATG13 isoform 2 (UniProt O75143) 0.015
CARHSP1 (UniProt Q9Y2V2) -0.061
CCAR2 (UniProt Q8N163) 0.01
ATP6V0A2 (UniProt Q9Y487) 0.017
CCPG1 isoform 5 (UniProt Q9ULG6) 0.071
CCNB1 (UniProt P14635) -0.031
CCNH (UniProt P51946) -0.034
BCAR1 isoform 6 (UniProt P56945) -0.003
